Results on one compound are retold here after PubChem BioAssay AID540332 (The Scripps Research Institute Molecular Screening Center, 2011).

A number with no mark means an inactive call. The rule behind the calls is not given here.

The subject of the assay is Potassium Channel KATP. Nature of the assay: selectivity profile across receptors and CYP450s – biochemical, Ricerca HitProfilingScreen, CYP450, set 2, selectivity assay for S1P4 agonist project, profiling panel (AID 540332). Conditions: at 30 µM; active compounds read high.

Usually inhibition stands for the change of the read-out against control, counted positive when it falls. `COCCN=C1S/C(=C\c2cc(C)n(-c3ccc(F)cc3F)c2C)C(=O)N1C`: the inhibition is -5%.
